Screening results as filed in PubChem BioAssay.
A selection: hits, their analogues and other compounds. The true share with any hit is near 4.2%.
ClpP mod: qHTS Assay for Activators of ClpP | purified B. subtilis ClpP, FRET peptide cleavage, 20 min | 1.9% of 340,000 active | Potency, µM (doses to about 57.5 µM) | ATP-dependent Clp protease proteolytic subunit (Bacillus subtilis (strain 168)), P80244; active = well fitted falling curve with a large enough effect; inconclusive = small, poorly fitted or top-dose-only effect; inactive = no such curve, though single readings can be large or run the other way; also: the source files actives as falling curves though it sought activators and does not explain the sign; nearly all actives have a fitted effect of over 65% in size
Target sequence (P80244 whole entry, looked up): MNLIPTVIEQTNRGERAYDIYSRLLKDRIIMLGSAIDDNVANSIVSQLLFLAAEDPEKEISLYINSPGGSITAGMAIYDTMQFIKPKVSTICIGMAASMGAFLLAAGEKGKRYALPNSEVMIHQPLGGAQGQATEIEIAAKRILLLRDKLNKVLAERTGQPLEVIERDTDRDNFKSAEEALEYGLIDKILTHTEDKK
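ClpP 10 microg/mL final, pH 8 Tris/KCl buffer with BSA, glycerol, Tween-20; compound pinned in; FRET-FV substrate; RT 20 min; Ex320/Em430; ΔFRET vs ADEP 5.8 microM, DMSO, no enzyme.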
uPA generation: qHTS for Inhibitors of Cell Surface uPA Generation | 0.31% of 330,000 active | AID 540303, 2011 | Potency, µM (titrated, usually from 38.3 µM), actives largely listed as inhibitors | cell surface uPA generation assay, qHTS; active = well fitted inhibition curve with a large enough effect; inconclusive = small, poorly fitted or top-dose-only effect; inactive = no such curve, though single readings can be large or run the other way; tested in mouse RAW 264.7 cells; also: nearly all actives have a fitted effect of over 55% in size
Sfp inh: qHTS Assay for Inhibitors of Bacillus subtilis Sfp phosphopantetheinyl transferase (PPTase). 4'-phosphopantetheinyl transferase ffp (Bacillus subtilis), Q9F4F7. Biochemical Sfp PPTase activity, qHTS. Potency, µM, usual class: inhibitors. 3.5% of 310,000 active;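 also: the enzyme is Sfp with the accession as filed and its product quenches rhodamine fluorescence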
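Buffer: 50 mM Hepes-Na pH 7.6, 10 mM MgCl2, 0.01% Nonidet P-40, 0.01% BSA. Enzyme 15 nM, pre-exposed to compound 15 min; substrates then added and fluorescence change tracked over 30 min.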
TCR activator: Activators of T cell receptors: qHTS campaign; primary human leukocytes, anti-CD3, IL-2 HTRF, 48 h; Potency, µM (titrated, usually from 9.22 µM), most hits filed as activators; 330,000 tested, under 10 active; AID 504894, 2011
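Human primary leukocytes + a-CD3 beads + cpd, 48 hr; IL-2 in supernatant by HTRF (ex 320nm / em 665nm). No co-stimulatory signal supplied.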
Of the large screens only hits and unclear results are named; the others gave an inactive call. Unless noted, calls follow the shape of the dose curve; as a rule, active = well fitted curve in the direction sought with a large enough effect; inconclusive = small, poorly fitted or top-dose-only effect, or another doubt; inactive = no such curve, though single readings can be large; an effect the other way counts as inactive or inconclusive.

CCCCOc1ccc(/C=C/C2=CC(C)(C)NC(=S)N2)cc1OCC	none
COC(=O)c1cc(NC(=O)c2nccnc2C(=O)O)cc(C(=O)OC)c1	Sfp inh 56.2µM
O=C(NCc1ccccn1)c1nn(-c2ccccc2Cl)nc1CO	none (no result: uPA generation, Sfp inh, TCR activator)
CCN1CCN(c2oc(-c3ccc([N+](=O)[O-])cc3)nc2C#N)CC1	none (no result: ClpP mod)
CCNC(=O)c1ccc2nc(-c3ccccc3)c(-c3ccccc3)nc2c1	none (no result: uPA generation, Sfp inh, TCR activator)
COc1ccccc1N1CCN(C(=O)c2cc3c(=O)oc4ccc(C)cc4c3s2)CC1	none (no result: uPA generation, Sfp inh, TCR activator)
S=C(NCCN1CCOCC1)Nc1ccc(-c2nc3ccccc3[nH]2)cc1	uPA generation 10µM
Clc1cccc(-c2csc(Nc3cccnc3)n2)c1	Sfp inh 56µM
Cc1nn(-c2ccc(F)cc2)c2c1cc(C#N)c1nc3ccccc3n12	ClpP mod 15.8µM
COc1cccc(-c2nc(SCC(=O)NC3CCCC3)c(-c3ccccc3)[nH]2)c1	ClpP mod 31.6µM (no result: uPA generation, Sfp inh, TCR activator)
Cc1ccc(OC(=O)c2cccc(C(=O)Oc3ccc(C)cn3)n2)nc1	Sfp inh 50µM (no result: ClpP mod, uPA generation, TCR activator)
O=C1/C(=C/c2ccccc2F)SC(=S)N1CC(=O)N1CCCCC1c1cccnc1 (stereo not given)	none
CCN1CCN(CCCNC(=O)c2cc3c(=O)[nH]c4ccccc4c3s2)CC1	ClpP mod 8.9µM
CCOC(=O)c1c(C)c(-c2ccccc2)n(CC(=O)Nc2ccc(OCC)cc2)c1C	none (no result: uPA generation, Sfp inh, TCR activator)
N#Cc1cc2c(ccc3ccccc32)oc1=O	none (no result: ClpP mod)
COC(=O)Nc1sc2c(c1C(=O)NCc1ccco1)CCCC2	Sfp inh 79.4µM (no result: TCR activator)
CCC1CCc2sc(C(=O)NNC(=O)c3ccncc3)cc2C1 (stereo not given)	ClpP mod 14µM (no result: Sfp inh)
COc1cc(/C=C/c2ccc3ccccc3n2)cc(OC)c1OC	none (no result: uPA generation, Sfp inh, TCR activator)
O=c1[nH]c2ccccc2nc1NCCN1CCOCC1	ClpP mod 32µM
COc1ccc(N2C(=O)c3cccc4cccc(c34)C2=O)cc1	none (no result: TCR activator)
O=C(C[n+]1cccc(Br)c1)c1ccc(-c2ccccc2)cc1	uPA generation inconclusive
Cc1nn(-c2ccc(F)cc2)c2sc(C(=O)OCC(=O)N3CCC(C)CC3)cc12	ClpP mod 22.4µM
Cc1ccc2c(c1)c1c3n2CCCNC3CCC1 (stereo not given)	none (no result: uPA generation)
COc1ccc2c3c(c(=O)oc2c1OCC(=O)O)CCCC3	ClpP mod 20µM
Cc1[nH]n2c(=O)c3c(nc2c1-c1cccc2ccccc12)CCC3	ClpP mod inconclusive
CSc1ccc(CCNC(=O)c2cc3cc(S(=O)(=O)N4CCCCC4)ccc3n2C)cc1	ClpP mod 22µM (no result: uPA generation, Sfp inh, TCR activator)
CC12CN3CC(C)(CN(C1)C3c1c[nH]c3ccccc13)C2=O (stereo not given)	none (no result: ClpP mod)
COc1ccnc(CSC(N)=Nc2ccc(F)cc2)c1	Sfp inh 22µM
Cc1ccc(-c2nc3c(c(=O)c4ccccc4n3C)c(=O)n2Cc2ccco2)cc1	Sfp inh 3.98µM (no result: ClpP mod)
CCCOc1ccc(-c2nc(C#N)c(N3CCc4ccccc4C3)o2)cc1	ClpP mod 16µM (no result: uPA generation)
Cc1cccc(NC(=O)N2CCCC2C(=O)NCc2cccs2)c1 (stereo not given)	ClpP mod 18µM
COC(=O)C1=CN(c2ccc(F)cc2)C=C(C(=O)OC)C1c1ccc(O)cc1	none (no result: ClpP mod)
c1ccc2c(Nc3nc4c(s3)CCCC4)cccc2c1	Sfp inh 50µM
Cc1ccc(-c2ccc(=O)n(Cc3cc(C)ccc3C)n2)cc1	none
Clc1nc(Cl)nc(-c2cn(-c3ccccc3)c3ccccc23)n1	Sfp inh 56.2µM
COc1ccc(CCNC(=O)c2c(O)c3cc(OC)c(OC)cc3[nH]c2=O)cc1OC	none (no result: uPA generation, Sfp inh, TCR activator)
CCOc1cc(CN2CCCCC2)ccc1OC	none (no result: uPA generation)
COc1cc2[nH]c(=S)n(Cc3ccc(C)cc3)c(=O)c2cc1OC	Sfp inh 56µM
CC(=O)Nc1nc(N2C(=O)c3ccccc3C2=O)n(-c2ccccc2)n1	Sfp inh 8.91µM
